High-throughput results (PubChem)
Most compounds without a hit are left out; they make up all but 19% or so of the library.
HT1080 IDH1KD tx = qHTS for induction of synthetic lethality in tumor cells producing 2HG: qHTS for the HT-1080-IDH1KD cell line; HT-1080 IDH1 knockdown viability, ATP luminescence, 48 h; Potency, µM (highest dose often 46.1 µM), without a hit: at the highest dose activity, negative = toxicity, usual class: cytotoxic; 2% of 360,000 active; AID 686971, 2013;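 also: potency is read from the fitted curve at half-maximal effect; 0% = DMSO wells and -100% = cell-free medium wells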
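CellTiter-Glo luminescence after 48 h compound exposure at 37 degrees C of IDH1-knockdown HT-1080 cells in 5% FBS RPMI. %Activity scaled between DMSO wells and cell-free media wells, with curves fitted and assigned curve classes.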
IL-1B inflam inh = qHTS for Inhibitors of Inflammasome Signaling: IL-1-beta AlphaLISA Primary Screen | THP-1 LPS/ATP IL-1B secretion, AlphaLISA, 16 h; stronger effect = lower value | activity change, % at 57.5 µM | 4.7% of 360,000 active | AID 743279, 2014; in the data active = activity change below about -50%; inconclusive = mostly about -30% to -49%
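THP-1 cells pretreated 1 hr with compounds (up to 57.5 uM final), then stimulated with LPS (250 ng/mL final) plus ATP (1.25 mM final); secreted IL-1B measured by AlphaLISA after 16 hr, decreased signal indicating inhibition.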
HT1080NT lethal = qHTS for induction of synthetic lethality in tumor cells producing 2HG: qHTS for the HT-1080-NT fibrosarcoma cell line; HT-1080-NT fibrosarcoma viability, CellTiter-Glo ATP luminescence, 48 h; Potency, µM (highest dose often 46.1 µM), inactives show at the top dose activity, negative = less viability, most hits filed as cytotoxic; 1.6% of 360,000 active;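 also: NT is the 2HG producing partner of a matched IDH1 knockdown line; potency is read from the fitted curve at half-maximal effect; 0% = DMSO-treated cells and -100% = media-only wells without cells; nearly all actives have a fitted effect of over 55% in size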
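HT-1080-NT; 750 cells/well; 5% FBS RPMI; 48 h compound, 37 degrees C; CellTiter-Glo luminescence; curve fitting and curve-class assignment.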
TDP1 cell CPT = qHTS for Inhibitors of human tyrosyl-DNA phosphodiesterase 1 (TDP1): qHTS in cells in presence of CPT | chicken DT40 Tdp1-/-;hTDP1 cells + 20 nM CPT, ATP luminescence, 48 h | Potency, µM (titrated, usually from 46.2 µM), for inactives: at the highest dose activity change, negative = growth inhibition, most hits filed as inhibitors | 12% of 420,000 active | AID 686979, 2013; also: potency is read from the fitted curve at half-maximal effect; nearly all actives have a fitted effect of over 55% in size
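Chicken DT40 Tdp1-/- cells complemented with human TDP1, 400 cells/well, exposed to compounds plus 20 nM camptothecin for at least 48 h at 37 C; viability read as ATP content by CellTiter-Glo luminescence.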
TDP1 cell noCPT = qHTS for Inhibitors of human tyrosyl-DNA phosphodiesterase 1 (TDP1): qHTS in cells in absence of CPT; AID 686978, 2013; DT40 Tdp1-/- hTDP1 cells, no CPT, ATP luminescence, 48 h; 15% of 420,000 active; Potency, µM (doses to about 46.2 µM), without a hit: top-dose activity change, negative = growth inhibition, most hits filed as inhibitors; also: potency is read from the fitted curve at half-maximal effect; nearly all actives have a fitted effect of over 55% in size
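Chicken DT40 Tdp1-/- cells complemented with human TDP1, screened without camptothecin (DMSO vehicle only), 400 cells/well. Compounds pin-transferred, cells incubated at 37 °C for at least 48 hr. Growth read as ATP-dependent luminescence (CellTiter-Glo, 30 min at RT).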
* marks the source's active call; other numbers are inactive results; ? = inconclusive; · = no result shown; [ ] = dose if it differs, or a comment. Unless noted, calls follow the shape of the dose curve; as a rule, active = well fitted curve in the direction sought with a large enough effect; inconclusive = small, poorly fitted or top-dose-only effect, or another doubt; inactive = no such curve, though single readings can be large; an effect the other way counts as inactive or inconclusive. Unless noted, % is scaled to controls: 0 for no effect and ±100 for the full control effect.

SMILES	HT1080 IDH1KD tx	IL-1B inflam inh	HT1080NT lethal	TDP1 cell CPT	TDP1 cell noCPT
COc1ccccc1NC(=O)Nc1ccccc1C(=O)NCCCN1CCOCC1	1%	-9	11%	1%	?
COc1cc(OC)cc(C(=O)N[C@H](C(=O)NCCc2ccc(S(N)(=O)=O)cc2)C(C)C)c1	10%	5	9%	-1%	2%
Cc1cc(NC(=O)Nc2ccc(C)c(C)c2)no1	-4%	14	29µM*	23µM*	-102%
COc1cc2c(cc1OC)C1CCc3cc4c(cc3C1N=C2)OCO4 (centres undefined)	-9%	-20	1%	16µM*	13µM*
Cc1ccc(S(=O)(=O)N(C)C)cc1NC(=O)c1cc(C(C)(C)C)nn1Cc1ccccc1	-9%	-11	-8%	23µM*	?
CCOCCCNC(=O)C(c1ccccc1)N(Cc1cccs1)C(=O)c1ccc(NC(C)=O)cc1 (centres undefined)	·	·	·	?	16µM*
CCN(C(=O)Cn1cc(C(=O)c2ccc(F)cc2)c(=O)c2ccc(C)nc21)c1cccc(C)c1	·	·	·	16µM*	?
COc1ccc(C(c2c(C)[nH][nH]c2=O)c2c(C)[nH][nH]c2=O)cc1Br	7%	-29	-4%	-6%	?
C(=C1c2ccccc2-c2ccccc21)c1ccncc1	-26%	-78*	-5%	?	23µM*
CN(CC(=O)Nc1c(Cl)cccc1Cl)C(=O)c1cccc(-n2cccc2)c1	-9%	-25	-15%	16µM*	-17%
Cc1nnc(SCC(=O)NNC(=O)CC#N)[nH]c1=O	22%	11	17%	-11%	-9%
O=C1NC[C@@H](CCCCN2C[C@H](Cc3ccccc3)N(CC3CCCCC3)C(=O)C2=O)N(CCc2ccccc2)C1=O	7%	-9	7%	-1%	-3%
CCn1c(SCC(=O)Nc2ccc(NC(C)=O)cc2)nc2c1c(=O)n(C)c(=O)n2C	-14%	9	-20%	-1%	?
CCCCn1c(O)c(/C=C2\C=NN=C2c2ccccc2)sc1=S	-25%	-85*	-15%	?	?
C=CC[C@@H](CC(=O)N(CCO)Cc1ccccc1)C(=O)N[C@@H](COC(=O)[C@@H](CC=C)CC(=O)OC(C)(C)C)Cc1c[nH]c2ccccc12	?	-62*	?	26µM*	21µM*
COc1ccccc1NC(=O)N1CCN(c2ccc3nnc(-c4ccc(F)cc4)n3n2)CC1	?	-52*	26µM*	18µM*	?
Cc1ccc(NC(=O)c2ccc3c(O)c(S(=O)(=O)c4ccc(Cl)cc4)c(=O)[nH]c3c2)cc1	·	·	·	0%	0%
CCCNc1nc2ccccc2c(=O)[nH]1	1%	-69*	-5%	12µM*	21µM*
Cc1ccc(C(=O)c2cn(Cc3ccc(F)cc3)c3nc(C)ccc3c2=O)cc1	·	·	·	16µM*	23µM*
CC1(C(=O)Nc2ccccc2)CCN1C(=O)C1(c2ccccc2)CC1 (centres undefined)	-3%	8	13%	?	-24%
CCn1nc(C)c(CN2CCc3c([nH]c4ccccc34)C2c2ccc(F)c(OC)c2)c1C (centres undefined)	-2%	-15	-29%	29µM*	12µM*
O=C(CN1CCC(Cc2ccccc2)CC1)Nc1ccc2c(c1)OCCO2	1%	-8	3%	-22%	-8%
Cn1c(=N)n(CC(=O)c2ccc(Br)cc2)c2ccccc21	23µM*	·	?	21µM*	18µM*
CN(C)C(=O)c1ccc(NC(=O)Cn2nc(-c3ccccc3)c3ccccc3c2=O)cc1	·	·	·	-22%	-22%
CC(CNC(=O)c1ccc(Cn2c(SCc3ccccc3)nc3cccnc32)cc1)c1ccccc1 (centres undefined)	·	·	·	?	21µM*
SMILES	HT1080 IDH1KD tx	IL-1B inflam inh	HT1080NT lethal	TDP1 cell CPT	TDP1 cell noCPT
CN(C)CCCN(C(=O)c1cc2ccccc2oc1=O)c1nc2c(F)cccc2s1	2%	-21	6%	-9%	-26%
COc1ccc(-c2cnc3c(NC(C)=O)cc(-c4cc(F)ccc4OC)cn23)cc1OC	?	-2	?	5.2µM*	5.8µM*
O=C(Cc1cccs1)N1CCN(S(=O)(=O)c2ccc(Br)cc2)CC1	-1%	7	0%	-9%	8%
Cc1cc(C)nc(NC(=O)C2c3ccccc3Oc3ccccc32)n1	1%	-10	3%	1%	-12%
CCOC(=O)C1=C(C)NC(=S)N(C(C)=O)C1c1ccc(Cl)cc1 (centres undefined)	13µM*	-15	?	16µM*	-13%
CCc1ccc(NC(=O)C(=O)NNC(=O)c2ccc(OC)cc2)cc1	?	0	-28%	?	?
CCC(=O)N1Cc2cc(C(=O)Nc3nccs3)nc(-c3cccc(-c4ccccc4OC)c3)c2[C@H]1CCO	?	?	?	?	16µM*
COC(=O)[C@]1(C)N[C@H](CN(C)C(C)=O)[C@@H]2C(=O)N(Cc3ccccc3)C(=O)[C@@H]21	17%	13	16%	-2%	0%
CCc1cc(=O)oc2cc(OCc3ccc(C(=O)O)o3)ccc12	-2%	-7	-3%	4%	-23%
Cc1cc(/C=C(/C#N)C(=O)Nc2ccccc2)c(C)n1-c1cccnc1	2%	-60*	0%	?	?
Cc1nc(N2CCOCC2)c2c(C(=O)Nc3cccc(C(F)(F)F)c3)c(C)oc2n1	·	·	·	-13%	-3%
CCC(C(=O)NC(CC(=O)O)c1ccc(Cl)cc1)c1ccccc1 (centres undefined)	2%	0	3%	11%	1%
Cc1ccc(C)c(NC(=O)COC(=O)CC2c3ccccc3CCN2S(=O)(=O)c2ccc(F)cc2)c1 (centres undefined)	-22%	0	-4%	-14%	?
C=CCc1c(C)nc2nc(SCC(=O)Nc3ccccc3CC)nn2c1C	·	·	·	-30%	?
CC(=O)NCCC(=O)Nc1cc(S(=O)(=O)Nc2ccc(Cl)cc2)ccc1N1CCCC1	0%	-2	2%	?	?
CCCCCCCC(=O)Oc1ccc(C(=O)Nc2cc(C)on2)cc1	-2%	42	-5%	5%	6%
Cc1ccc(N=c2ssnc2Cl)cc1	?	-17	?	5.8µM*	3.7µM*
O=C(NCc1ccccc1)c1cc(C2CCCN(S(=O)(=O)c3cccc4cccnc34)C2)on1 (centres undefined)	-1%	15	1%	?	?
O=C(CCl)Nc1cccc(S(=O)(=O)NC2=NCCC2)c1	16µM*	-99*	18µM*	8.2µM*	6.5µM*
Cc1ccc(Sc2c(C)nn(-c3ccccc3)c2OC(=O)C(C)(C)C)cc1	·	·	·	-16%	-5%
COc1ccccc1CCNC(=O)C(=O)NCC1OCCN1S(=O)(=O)c1ccc(OC)c(OC)c1 (centres undefined)	0%	-24	0%	?	-28%
CC(=NCc1cccc(Cl)c1)c1nc(-c2ccco2)oc1O	-5%	13	1%	-30%	?
